Records with an inconclusive call do not appear. The source made the active and inactive calls. Unless noted, calls follow the shape of the dose curve; as a rule, active = well fitted curve in the direction sought with a large enough effect in the repeat runs; inconclusive = weak or mixed curves; inactive = no such curve, though single readings can be large; an effect the other way counts as inactive or inconclusive.
What was measured:
[1] = qHTS assay for small molecules that induce genotoxicity in human embryonic kidney cells expressing luciferase-tagged ATAD5 (AID 651632); also: nearly all actives have a fitted effect of over 15% in size; also: potency is read from the fitted curve at half-maximal effect
In short: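 ATAD5-luc HEK293T, 2,000 cells/well; cpd or DMSO pin-transferred; 16 hr, 37C/5% CO2; Amplite 30 min RT; luminescence.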

[2] = qHTS assay for small molecule agonists of the p53 signaling pathway - cell viability (AID 651633; calls by dose curve;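 also: p53RE-bla HCT reporter cells with a stable beta-lactamase p53 reporter; series mostly up to about 83 µM; nearly all actives have a fitted effect of over 30% in size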)
In short: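 p53RE-bla cells, seeded at 4,000 per well and rested 5 h at 37 C/5% CO2, received compounds in DMSO for 16 h at 37 C. CellTiter-Glo was then added, and luminescence was read after 30 min at room temperature to gauge cytotoxicity.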

[3] = qHTS assay for small molecules that induce genotoxicity in human embryonic kidney cells expressing luciferase-tagged ATAD5 - cell viability (AID 651634; calls by dose curve; also: nearly all actives have a fitted effect of over 25% in size)
In short: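 Fluorescence from CellTiter-Fluor, reporting protease activity within live cells, served as the viability read-out. HEK293T cells carrying luciferase-tagged ATAD5 had been treated with compound for 15.5 hr at 37C.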

[4] = qHTS assay for small molecule disruptors of the mitochondrial membrane potential - cell viability (AID 720634; calls by dose curve;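 also: human HepG2 liver cancer cells; series mostly up to about 83 µM; nearly all actives have a fitted effect of over 20% in size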)
In short: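 Cells: HepG2, 2,000/well, attached overnight. Compound 1 hr, 37 C/5% CO2. +m-MPI dye, +CellTiter-Glo 30 min RT. Readout: luminescence (ATP).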

[5] = qHTS assay for small molecule disruptors of the mitochondrial membrane potential (AID 720635); also: potency is read from the fitted curve at half-maximal effect
In short: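 HepG2 cells (2,000/well) attached overnight at 37C, then took compound for 1 hr at 37C, 5% CO2. Mito-MPS dye was added for 30 min; fluorescence was read at 490/535 nm (monomers) and 540/590 nm (aggregates).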

[6] = qHTS assay to test for compound auto fluorescence at 590 nm (red) in HepG2 cells (AID 720674)
In short: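 Rose Bengal sodium served as the red fluorophore standard. HepG2 monolayers (overnight attachment, MEM with 10% FBS) were exposed to test compounds for 1 hr at 37 C and read at Ex 540/Em 590 nm.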

[7] = qHTS assay to test for compound auto fluorescence at 535 nm (green) in HepG2 cells (AID 720675)
[8] = qHTS assay to test for compound auto fluorescence at 460 nm (blue) in HEK293 cells (AID 720678)
In short: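 Blue-channel (Ex/Em 405/460 nm) intensity measured in HEK293 cultures after overnight compound exposure at 37C; signal expressed relative to triamterene. Cells plated 2,000 per well in 10% dialyzed FBS medium and allowed 4-5 hr to attach.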

[9] = qHTS assay to test for compound auto fluorescence at 590 nm (red) in HEK293 cells (AID 720679)
In short: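 Red-channel autofluorescence (Ex/Em 540/590 nm; Rose Bengal sodium reference) was measured after overnight 37C, 5% CO2 exposure of attached HEK293 cells, 2,000 per well in medium with 10% dialyzed FBS.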

[10] = qHTS assay to test for compound auto fluorescence at 535 nm (green) in HEK293 cells (AID 720680)
[11] = qHTS assay to test for compound auto fluorescence at 460 nm (blue) in HEK293 cell free culture (AID 720681)
In short: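 Test compounds were pinned into cell-free culture medium (DMEM with 10% FBS) and fluorescence was read directly at Ex/Em 405/460 nm. Signals were expressed as fluorescence equivalents of triamterene, with DMSO vehicle as control.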

[12] = qHTS assay to test for compound auto fluorescence at 535 nm (green) in HEK293 cell free culture (AID 720682)
In short: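 No cells present: wells hold DMEM supplemented with 10% FBS, into which compound or vehicle is pinned. Green emission is then recorded (485 nm excitation, 535 nm emission) and scaled to fluorescein.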

[13] = qHTS assay to test for compound auto fluorescence at 590 nm (red) in HEK293 cell free culture (AID 720683)
In short: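 Tox21 10K library compounds were pinned into cell-free DMEM with 10% FBS and fluorescence was read at excitation 540 nm. Activity is expressed as Rose Bengal sodium equivalency.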

[14] = qHTS assay to test for compound auto fluorescence at 590 nm (red) in HepG2 cell free culture (AID 720684)
In short: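 Red fluorescence (540 nm excitation, 590 nm emission) was measured after compound transfer into cell-free MEM supplemented with 10% FBS. Values are equivalencies against Rose Bengal sodium.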

[15] = qHTS assay to test for compound auto fluorescence at 535 nm (green) in HepG2 cell free culture (AID 720686)
[16] = qHTS assay to test for compound auto fluorescence at 460 nm (blue) in HepG2 cells (AID 720687)
In short: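 Cells (2,000/well in MEM with 10% FBS) attached overnight at 37 C, then were exposed to compound or DMSO for 1 hr at 37 C, 5% CO2. Fluorescence read at Ex/Em 405/460 nm, expressed as triamterene-equivalent signal.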

[17] = target: Glucocorticoid receptor (Homo sapiens) (UniProt P04150); assay: qHTS assay to identify small molecule agonists of the glucocorticoid receptor (GR) signaling pathway (AID 720691; active = well fitted activation curve with a large enough effect in the signal ratio in the repeat runs, not every such curve was filed as active; the % refers to the signal ratio)
Glucocorticoid receptor (Homo sapiens), sequence (P04150 whole entry, looked up): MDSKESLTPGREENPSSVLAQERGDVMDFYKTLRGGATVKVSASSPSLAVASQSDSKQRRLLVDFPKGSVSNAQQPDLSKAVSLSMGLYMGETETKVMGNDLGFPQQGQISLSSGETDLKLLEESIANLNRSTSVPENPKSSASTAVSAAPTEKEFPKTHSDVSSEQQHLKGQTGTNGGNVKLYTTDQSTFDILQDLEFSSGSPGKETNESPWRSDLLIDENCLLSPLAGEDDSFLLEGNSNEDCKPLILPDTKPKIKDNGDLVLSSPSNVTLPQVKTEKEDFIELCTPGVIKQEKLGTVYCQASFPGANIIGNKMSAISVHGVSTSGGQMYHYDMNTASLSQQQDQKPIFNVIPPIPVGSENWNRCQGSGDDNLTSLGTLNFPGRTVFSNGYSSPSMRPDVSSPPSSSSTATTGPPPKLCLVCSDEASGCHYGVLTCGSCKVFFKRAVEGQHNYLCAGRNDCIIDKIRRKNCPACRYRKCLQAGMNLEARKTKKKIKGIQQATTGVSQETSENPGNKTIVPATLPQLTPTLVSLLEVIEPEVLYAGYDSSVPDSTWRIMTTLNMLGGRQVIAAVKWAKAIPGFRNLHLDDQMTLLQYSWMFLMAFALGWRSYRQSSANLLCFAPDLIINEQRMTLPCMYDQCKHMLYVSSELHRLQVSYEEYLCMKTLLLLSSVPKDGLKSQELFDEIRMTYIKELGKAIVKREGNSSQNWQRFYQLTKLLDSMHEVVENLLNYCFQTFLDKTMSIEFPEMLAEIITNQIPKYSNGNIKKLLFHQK
In short: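 Fluorescence intensity from LiveBLAzer B/G FRET substrate (2 h, room temperature) reports beta-lactamase expression driven by the glucocorticoid response element in GR-bla HeLa cells after 18 h compound exposure at 37 C.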

[18] = target: Glucocorticoid receptor (Homo sapiens) (UniProt P04150); assay: qHTS assay to identify small molecule antagonists of the glucocorticoid receptor (GR) signaling pathway (AID 720692; active = well fitted inhibition curve with a large enough effect in the signal ratio in the repeat runs, not every such curve was filed as active; the % refers to the signal ratio)
In short: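 HeLa GR-bla cells; cmpd + dex 5 nM final, 18 h 37 C; LiveBLAzer B/G FRET substrate 2 h RT; fluorescence intensity read. Antagonist mode, qHTS.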

[19] = qHTS assay to test for compound auto fluorescence at 460 nm (blue) in HepG2 cell free culture (AID 720685)
In short: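 Compound (23 nL) or DMSO pinned into cell-free MEM with 10% FBS; blue fluorescence read at 405/460 nm excitation/emission, expressed as auto-fluorescence equivalency to triamterene.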
% is scaled to controls: 0 for no effect and ±100 for the full control effect.

CN1[C@@H]2CC[C@H]1CC(OC(=O)c1c[nH]c3ccccc13)C2 (some centres undefined)
inactive: Potency [1] | Potency [2] | Potency [3] | Potency [4] | Potency [5] | outcome [6] | outcome [7] | outcome [8] | outcome [9] | outcome [10] | outcome [11] | outcome [12] | outcome [13] | outcome [14] | outcome [15] | outcome [16]

Cc1ccc(C(C)C)cc1O
inactive: Potency [1] | Potency [2] | Potency [3] | Potency [4] | outcome [6] | outcome [7] | outcome [8] | outcome [9] | outcome [10] | outcome [11] | outcome [12] | outcome [13] | outcome [14] | outcome [15] | outcome [16] | Potency [17] | Potency [18]
active: Potency [5] 48.6 µM

CC(=O)N(CC(O)CN(C(C)=O)c1c(I)c(C(=O)NCC(O)CO)c(I)c(C(=O)NCC(O)CO)c1I)c1c(I)c(C(=O)NCC(O)CO)c(I)c(C(=O)NCC(O)CO)c1I (centres undefined)
inactive: Potency [1] | Potency [2] | Potency [3] | Potency [4] | Potency [5] | fluorescence, relative to Rose Bengal [6] 0.142% [at 18.6 µM] | fluorescence, % of fluorescein control [7] 0.0792% [at 18.6 µM] | fluorescence, % of triamterene [8] 0.0832% [at 18.6 µM] | fluorescence, % of fluorescent control [9] -0.003% [at 18.6 µM] | fluorescence, % of fluorescein [10] -0.0222% [at 18.6 µM] | fluorescence, % of fluorescent control [11] 0.0333% [at 18.6 µM] | activity change [12] -0.0739% [at 18.6 µM] | fluorescence, % of Rose Bengal [14] 0.365% [at 18.6 µM] | fluorescence, % of fluorescent control [19] -0.0088% [at 18.6 µM] | fluorescence, % of fluorescein control [15] 0.0651% [at 18.6 µM] | fluorescence, % of fluorescent control [16] -0.0121% [at 18.6 µM] | Potency [17]

O=C1CCCCC1C1CCCCC1 (centres undefined)
inactive: Potency [1] | Potency [2] | Potency [3] | Potency [4] | outcome [6] | outcome [7] | outcome [8] | outcome [9] | outcome [10] | outcome [11] | outcome [12] | outcome [13] | outcome [14] | outcome [15] | outcome [16] | Potency [17] | Potency [18]

CN(C)CCOc1ccccc1Cc1ccccc1
inactive: Potency [1] | Potency [2] | Potency [3] | Potency [4] | outcome [6] | outcome [7] | outcome [8] | outcome [9] | outcome [10] | outcome [11] | outcome [12] | outcome [13] | outcome [14] | outcome [15] | outcome [16]
active: Potency [5] 2.66 µM

CCC/C=C/CO
inactive: Potency [1] | Potency [2] | Potency [3] | Potency [4] | outcome [6] | outcome [7] | outcome [8] | outcome [9] | outcome [10] | outcome [11] | outcome [12] | outcome [13] | outcome [14] | outcome [19] | outcome [15] | outcome [16] | Potency [17]

Nc1ccc(Oc2ccc(N)c(N)c2)cc1
inactive: Potency [2] | Potency [3] | Potency [4] | outcome [6] | outcome [7] | outcome [8] | outcome [9] | outcome [10] | outcome [11] | outcome [12] | outcome [13] | outcome [19] | outcome [15] | outcome [16] | Potency [17]
active: Potency [1] 30.6 µM | Potency [5] 17.2 µM

CNCCC(Oc1ccccc1OC)c1ccccc1 (centres undefined)
inactive: Potency [1] | Potency [2] | Potency [3] | Potency [4] | Potency [5] | outcome [6] | outcome [7] | outcome [8] | outcome [9] | outcome [10] | outcome [11] | outcome [12] | outcome [14] | outcome [19] | outcome [15] | outcome [16]

CC(C)C[C@H](NC(=O)OCC1c2ccccc2-c2ccccc21)C(=O)O
inactive: Potency [2] | Potency [3] | Potency [4] | outcome [6] | outcome [7] | outcome [8] | outcome [9] | outcome [10] | outcome [11] | outcome [12] | outcome [13] | outcome [19] | outcome [15] | outcome [16] | Potency [18]
active: Potency [1] 12.2 µM

O=[N+]([O-])c1nccn1CO[C@@H](CO)[C@H](O)CO
inactive: Potency [1] | Potency [2] | Potency [3] | Potency [4] | Potency [5] | outcome [6] | outcome [7] | outcome [8] | outcome [9] | outcome [11] | outcome [13] | outcome [14] | outcome [19] | outcome [15] | outcome [16] | Potency [17] | Potency [18]

CCOc1ccc(NC(N)=O)cc1
inactive: Potency [1] | Potency [2] | Potency [3] | Potency [4] | outcome [6] | outcome [7] | outcome [8] | outcome [9] | outcome [10] | outcome [11] | outcome [12] | outcome [13] | outcome [14] | outcome [19] | outcome [15] | Potency [17] | Potency [18]

CCOc1ccc(NS(=O)(=O)c2ccc(N)cc2)nn1
inactive: Potency [1] | Potency [2] | Potency [3] | Potency [4] | Potency [5] | outcome [6] | outcome [7] | outcome [8] | outcome [9] | outcome [10] | outcome [11] | outcome [13] | outcome [14] | outcome [19] | outcome [15] | outcome [16] | Potency [17] | Potency [18]

CN1CCN(C2=Nc3ccccc3Oc3ccc(Cl)cc32)CC1
inactive: Potency [1] | Potency [2] | Potency [3] | Potency [4] | fluorescence, relative to Rose Bengal [6] 0.128% [at 18.6 µM] | fluorescence, % of fluorescein control [7] -0.116% [at 18.6 µM] | fluorescence, % of triamterene [8] 0.0075% [at 18.6 µM] | fluorescence, % of fluorescent control [9] 0.151% [at 18.6 µM] | fluorescence, % of fluorescein [10] 0.0654% [at 18.6 µM] | fluorescence, % of fluorescent control [11] 0.0139% [at 18.6 µM] | activity change [12] -0.0046% [at 18.6 µM] | fluorescence, % of fluorescent control [13] 0.0885% [at 18.6 µM] | fluorescence, % of Rose Bengal [14] -0.256% [at 18.6 µM] | fluorescence, % of fluorescent control [19] -0.0109% [at 18.6 µM] | fluorescence, % of fluorescein control [15] 0.0479% [at 18.6 µM] | fluorescence, % of fluorescent control [16] 0.0039% [at 18.6 µM] | Potency [17]

From PubChem BioAssay (Tox21)
